HT1080NT lethal – qHTS for induction of synthetic lethality in tumor cells producing 2HG: qHTS for the HT-1080-NT fibrosarcoma cell line | actives 1.6% (n = 360,000) | HT-1080-NT fibrosarcoma viability, CellTiter-Glo ATP luminescence, 48 h | Potency, µM (highest dose often 46.1 µM), most hits filed as cytotoxic | AID 686970, 2013;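 also: NT is the 2HG producing partner of a matched IDH1 knockdown line; nearly all actives have a fitted effect of over 55% in size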
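HT-1080-NT; 750 cells/well; 5% FBS RPMI; 48 h compound, 37 degrees C; CellTiter-Glo luminescence; curve fitting and curve-class assignment.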
MCF10A rerep – A quantitative high throughput screen for small molecules that induce DNA re-replication in MCF 10a normal breast cells; MCF 10A DNA re-replication, Hoechst nuclear intensity, 48 h; Potency, µM (top dose mostly 46.1 µM), actives largely listed as activators; actives 2.9% (n = 350,000); AID 624296, 2012; also: nearly all actives have a fitted effect of over 50% in size
SW480 rerep – A quantitative high throughput screen for small molecules that induce DNA re-replication in SW480 colon adenocarcinoma cells | AID 624297, 2012 | Potency, µM (doses to about 46.1 µM), hits mostly activators | actives 1.8% (n = 340,000) | SW480 DNA re-replication, Hoechst DNA content imaging, 48 h; also: nearly all actives have a fitted effect of over 55% in size
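First, 250 cells per well were seeded. Next, compound or vehicle (23 nL) was pinned in, plates sat 48 hr at 37 C. Finally Hoechst was added for 40 min before fluorescence scanning.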
KB-3-1 cytotox – qHTS assay for MDR1-selective chemotherapeutics: Primary screen using the parental adenocarcinoma cell KB-3-1; actives 1.4% (n = 400,000); Potency, µM (series often up to 46.1 µM), actives largely listed as cytotoxic; KB-3-1 viability, CellTiter-Glo ATP luminescence, 72 h; also: nearly all actives have a fitted effect of over 60% in size
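72 h, 37 °C compound treatment of KB-3-1 parental cells; CellTiter-Glo added, 10 min, luminescence read. Data corrected against DMSO-only plates and normalized before curve fitting.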
KB-V1 MDR tox – qHTS assay for MDR1-selective chemotherapeutics: Primary screen using the drug-selected MDR subline cells KB-V1. KB-V1 MDR cells viability, CellTiter-Glo, 72 h. Potency, µM (top dose mostly 46.1 µM), hits mostly cytotoxic. actives 3.4% (n = 400,000). AID 1347076, 2019; also: nearly all actives have a fitted effect of over 60% in size
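Cells of the MDR subline KB-V1 are plated, dosed with compound at multiple concentrations, and incubated 72 h at 37 degrees C; CellTiter-Glo is then added and luminescence read after 10 min.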
HT1080 IDH1KD tx – qHTS for induction of synthetic lethality in tumor cells producing 2HG: qHTS for the HT-1080-IDH1KD cell line; AID 686971, 2013; Potency, µM (top dose mostly 46.1 µM), usual class: cytotoxic; HT-1080 IDH1 knockdown viability, ATP luminescence, 48 h; actives 2% (n = 360,000)
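IDH1KD HT-1080 cells, 750/well, RPMI + 5% FBS; compound pinned after 2 h settling; 48 h, 37 °C; CellTiter-Glo luminescence; % activity normalised to DMSO and no-cell wells; curves fitted, classed by r2 and efficacy.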
Hits are given with their value; – = inactive; ? = inconclusive; · = not tested or not shown; [ ] = another dose, or the depositor's remark. Most compounds without a hit are left out; they make up all but 8% or so of the library. Calls follow the shape of the dose curve; as a rule, active = well fitted curve in the direction sought with a large enough effect; inconclusive = small, poorly fitted or top-dose-only effect, or another doubt; inactive = no such curve, though single readings can be large; an effect the other way counts as inactive or inconclusive.

SMILES	HT1080NT lethal	MCF10A rerep	SW480 rerep	KB-3-1 cytotox	KB-V1 MDR tox	HT1080 IDH1KD tx
CCOC(=O)c1c(NC(=O)CSc2nc(-c3ccc(OC)cc3)cc(C(F)(F)F)n2)sc(C)c1C	·	·	·	–	–	·
Cc1cccc(-c2nc(CN3CCCC(C(=O)NC4CCCCCC4)C3)c(C)o2)c1 (stereo not drawn)	20µM	?	?	–	21µM	?
CCNc1nc(C#N)nc(Nc2ccccc2)n1	·	·	·	?	–	·
CCOC(=O)c1c(C)[nH]c(C)c1C(=O)CSc1nc2ccccc2[nH]1	–	–	–	–	23µM	–
COCCn1c(SCCCc2ccccc2)nc2c1c(=O)[nH]c(=O)n2C	–	–	–	–	–	–
Cc1c(C)c(C)c(/C=C/c2ccnc3ccccc23)c(C)c1C	·	·	·	–	–	·
CCc1ccc(C2c3[nH]c4ccccc4c3CCN2C(=O)c2cc(C)nn2C)cc1 (stereo not drawn)	?	23.1µM	?	?	?	?
O=c1[nH]c(CCl)nc2cc(-c3ccc(F)cc3)sc12	15µM	?	?	?	?	7.3µM
COC(=O)c1sccc1S(=O)(=O)N1CCN(c2ccccc2)CC1	·	·	·	–	–	·
NC(=O)CSc1nc2c(c(=O)n1-c1ccccc1)C1(CCCCC1)Cc1ccccc1-2	?	?	–	?	?	13µM
CCOCCCNC(=O)CN1C(=O)/C(=C\c2ccc(C)cc2)Sc2ccccc21	–	?	–	–	4.6µM	–
C/C(=N\NC(=O)c1ccc(C)cc1)c1c(C)[nH]n(-c2ccccc2)c1=O	?	–	?	?	?	14.6µM
N#CC(C#N)=C1C=CC=CN1/C(=C\c1ccccc1)C(=O)c1cccs1	–	–	?	–	?	–
CN(C(=O)CN1CCN(c2cc(-c3ccc(-c4ccccc4)cc3)ncn2)CC1)c1ccccc1	15µM	·	·	?	–	13µM
COc1ccccc1-c1coc2cc(OC(=O)N3CCOCC3)ccc2c1=O	–	?	–	–	–	–
CCOC(=O)N1CCN(C(=O)c2ccc3c(c2)N(Cc2ccccc2F)C(=O)c2ccccc2S3=O)CC1 (stereo not drawn)	·	·	·	–	–	·
O=C(NC(c1ccc(F)cc1)c1ccc2ccccc2n1)C1CCN(CCOc2ccc(F)cc2)CC1 (stereo not drawn)	?	·	·	?	18µM	9.2µM
CC(C)C[C@H](NC(=O)c1nc[nH]c1C(=O)NCc1ccc(CNC(=O)OC(C)(C)C)cc1)C(=O)OC(C)(C)C	–	–	–[9.22 µM]	–	?	?
CCc1cccc(NC(=O)CCS(=O)(=O)c2ccc(C)cc2)c1	·	·	·	–	–	·
CCN1/C(=C/c2cc[n+](C)cc2)C=Cc2cc(C)ccc21	–	–	–	2.91µM	–	?
Cc1ccc(-n2ncc3c(=O)n(CC(=O)N4CCCc5ccccc54)cnc32)cc1C	–	?	–	–	18µM	–
CCn1c2ccccc2c2cc(/C=N/n3cnnc3)ccc21	?	–	–	–	–	–
CCOC(=O)c1ccc(NC(=O)CSc2nc3ccccc3c(=O)n2CCNC(C)=O)cc1	·	·	·	–	–	·
O=C(O)c1cccc2c1Cc1cc([N+](=O)[O-])ccc1-2	–	–	–	?	–	–
COc1ccccc1N1CCN(C(=O)Cc2c(C(=O)O)c(C)cn2C)CC1	·	·	·	–	–	·
SMILES	HT1080NT lethal	MCF10A rerep	SW480 rerep	KB-3-1 cytotox	KB-V1 MDR tox	HT1080 IDH1KD tx
CCN(C(=O)Cc1c(C(=O)O)c(C)cn1C)c1cccc(Cl)c1	·	·	·	–	–	·
COc1ccc(S(=O)(=O)NCCc2sc(-c3cccnc3)nc2C)c(F)c1	·	·	·	–	?	·
COc1ccc(CCCC(=O)N/N=C/c2cccc(OC)c2O)cc1C	?	1.5µM	?	?	?	?
O=C(N/N=C/c1cccs1)c1cc(-c2cccc3ccccc23)n[nH]1	?	23.1µM	?	?	?	?
CCOc1c(Cl)cc(CNc2ccc3[nH]c(=O)[nH]c3c2)cc1OC	·	·	·	–	–	·
COc1cc(-c2nn3c(COc4ccccc4)nnc3s2)cc(OC)c1OC	–	–	–	–	5.2µM	–
CN[C@H](C)CCC=C(C)C	·	23.7µM	–	–	–	·
O=C(NC(c1ccccc1)c1ccc2ccccc2n1)C1CCN(Cc2ccc(Oc3ccccc3)cc2)CC1 (stereo not drawn)	?	·	·	–	–	13µM
CN(Cc1ccccc1)c1ccc(-c2nc(-c3ccco3)no2)cc1[N+](=O)[O-]	·	·	·	–	–	·
O=C(NCC(c1cccs1)N1CCOCC1)c1cn(-c2ccccc2)nc1-c1ccc(Cl)cc1 (stereo not drawn)	–	–	?	?	7.31µM	–
COc1ccc2sc(N(CCCN(C)C)C(=O)c3ccc(S(=O)(=O)N(C)Cc4ccccc4)cc3)nc2c1	–	–	–	?	?	–
O=C(NN1C(=O)C2C3c4ccccc4C(c4ccccc43)C2C1=O)c1ccc(Cl)cc1 (stereo not drawn)	–	–	–	–	16µM	–
COc1cc(/C=C/C(=O)O)ccc1O	–	?	?	–	–	–
O=C(/C=C/c1ccccc1Cl)NCc1ccccc1	–	–	?	–	–	–
Cc1ccc(S(=O)(=O)N(C)CCCC(=O)Nc2cccc3ccccc23)cc1	?	?	?	–	12µM	–
COc1ccc(OCC(=O)Nc2ccc(-c3nc4cc(C)cc(C)c4o3)cc2)cc1	·	·	·	–	–	·
CC(=O)c1ccc(NC(=O)NCCc2c[nH]c3ccccc23)cc1	·	·	·	–	–	·
COc1ccc(-n2ncc(Cl)c(Cl)c2=O)cc1	4.6µM	0.82µM	–	5.2µM	?	8.2µM
Cc1nc([N+](=O)[O-])cn1CC(O)c1ccc2c(c1)OCCO2 (stereo not drawn)	·	·	·	–	–	·
COc1cccc(Oc2coc3cc(OC(=O)N4CCOCC4)ccc3c2=O)c1	–	–	?	–	?	–
CC(C)c1ccccc1NC(=O)c1ccc(CN(c2ccccc2)S(=O)(=O)c2ccccc2)cc1	·	–	–	·	·	·
COCCCN1C(=O)C(CC(=O)NCc2cccc3ccccc23)CC(C(=O)N2CCCCCC2)=C1C (stereo not drawn)	–	·	·	·	10µM	–
